# Measured values reported in PubChem BioAssay (EPA / NIEHS).
# “And” between values parts separate entries of the source, which are not always exact repeats. Identical values can stand only once. Inconclusive results are not listed. Some compounds were tested as several samples or in several runs, with calls that do not always agree. The source made the active and inactive calls. The calls were made as follows: active = hit-call score of the fitted dose curve at least 0.9, where 1 is the maximum; inconclusive = response in the unintended direction; inactive = score below 0.9.
# Target: Cellular tumor antigen p53 (Homo sapiens) (UniProt P04637)
# Assay: TOX21_p53_BLA_p2_ratio: Tox21 HCT-116 p53 Agonism Beta-lactamase Assay, Ratio, Phase 2 (AID 2283592)
# Text: TOX21_p53_BLA_p2 is a cell-based, single-readout assay that uses HCT116, a human intestinal cell line, […] in a 1536-well plate.TOX21_p53_BLA_p2_ratio is an assay readout measuring reporter gene via receptor activity and designed using inducible reporter (beta lactamase induction) detected with GAL4 b-lactamase reporter gene. The signal is derived from the ratio of cleaved (ch2) to uncleaved (ch1) reporter gene substrate used as the measure of target activity.Data from the assay component TOX21_p53_BLA_p2_ratio was analyzed into 1 assay endpoint. This assay endpoint, TOX21_p53_BLA_p2_ratio, was analyzed in the positive analysis fitting direction relative to DMSO as the negative control and baseline of activity. Using a type of inducible reporter, gain-of-signal activity can be used to understand changes in the reporter gene as they relate to the gene TP53. Furthermore, this assay endpoint can be referred to as a primary readout, because this assay has produced multiple assay endpoints and this ratio serves a reporter gene function to understand target activity. To generalize the intended target to other relatable targets, this assay endpoint is annotated to the DNA binding intended target family, where the subfamily is tumor suppressor.
# Thawing Method: Place 14 mL of pre-warmed thaw medium into a 15 mL of conical tub. Remove the vial of cells to be thawed from liquid nitrogen and thaw rapidly by placing at 37C in a water bath with gentle agitation for 1-2 minutes. Decontaminate the vial by wiping with 70% ethanol before opening in a biological safety cabinet. Transfer the vial contents drop-wise into 14 mL of thaw medium in a sterile 15-mL conical tub. Centrifuge cells at 900 rpm for 4 minutes and resuspend in thaw medium. Transfer contents to the T75 tissue culture flask containing Thaw Medium and place flask in a humidified 37C/5% CO2 incubator. Switch to growth medium at first passage.Propagation Method: Aspirate medium, rinse once in DPBS, add 0.25% Trypsin/EDTA and swirl to coat the cell evenly. Add an equal volume of Growth Medium to inactivate Trypsin after 2-3 minutes incubation at 37C. Centrifuge cells at 900 rpm for 4 minutes and resuspend in growth medium. Cell should be passage or fed at least twice a week.Assay Protocol: Harvest cells from culture in growth medium and resuspend in assay medium. 2.2 Dispense 4000 cells/5 uL/well into 1536-well black/clear bottom plates using a Multidrop dispenser. After the cells were incubated at 37C for 5 hours, 23 nL of compounds dissolved in DMSO were transferred to the assay plate by a PinTool resulting in a 217-fold dilution. Incubate the plates for 16 hours at 37C, 5% CO2. Add 1 uL of 6X LiveBLAzer FRET B/G (CCF4-AM) Substrate Mixture to each well using a BioRAPTR dispenser and incubate the plates at room temperature for 2 hours. Measure fluorescence intensity at 460 and 530 nm emission and 405 nm excitation by an Envision detector. Data is expressed as the ratio of 460nm/530nm emissions. Add 4 uL of Cell-titer Glo to each well using BioRAPTR and incubate the plates at room temperature for 2 hours. Measure fluorescence intensity by a VewLux plate reader.
# Chain of Cellular tumor antigen p53 (Homo sapiens) (P04637 whole entry, looked up): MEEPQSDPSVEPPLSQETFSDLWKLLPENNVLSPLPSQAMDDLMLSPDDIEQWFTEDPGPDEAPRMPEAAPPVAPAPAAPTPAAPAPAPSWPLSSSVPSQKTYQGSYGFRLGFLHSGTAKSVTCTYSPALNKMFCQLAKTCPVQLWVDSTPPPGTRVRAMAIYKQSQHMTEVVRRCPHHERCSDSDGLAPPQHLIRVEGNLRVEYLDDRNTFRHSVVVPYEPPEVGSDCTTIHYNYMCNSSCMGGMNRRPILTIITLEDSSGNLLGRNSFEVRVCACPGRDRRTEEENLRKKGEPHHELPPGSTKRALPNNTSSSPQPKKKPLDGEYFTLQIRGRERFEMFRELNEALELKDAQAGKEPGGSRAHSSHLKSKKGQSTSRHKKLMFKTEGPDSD
Compound,outcome,AC50
CCCCCCCCOC(=O)CCCCCCCCC(=O)OCCCCCCCC,inactive,–
CCc1ccc(CCOc2ccc(CC3SC(=O)NC3=O)cc2)nc1 (stereo not given),inactive,–
c1ccc2c(c1)Cc1ccccc1-2,inactive,–
CCCCCCCCCCCCCC[N+](C)(C)C,inactive,43.8 µM (active) and 11.3 µM (active)
Cc1ccc(S(=O)(=O)O)c(C)c1,inactive,–
CC[C@H](c1ccc(O)cc1)[C@@H](CC)c1ccc(O)cc1,inactive,66.6 µM (active)
CCCCCCCC(=O)O,inactive,–
C=C(C)C(=O)OCCC(F)(F)C(F)(F)C(F)(F)C(F)(F)C(F)(F)C(F)(F)F,inactive,–
NC(=O)N1C(=O)C(C(=O)c2cc(Cl)cs2)c2cc(F)c(Cl)cc21 (stereo not given),inactive,–
CC(C)(C)c1ccc(O)c(C(C)(C)C)c1,inactive,–
CC#C[C@]1(O)CC[C@H]2[C@@H]3CCC4=CC(=O)CCC4=C3[C@@H](c3ccc(N(C)C)cc3)C[C@@]21C,–,45.2 µM (active) and 19.9 µM (active)
O=c1c(-c2ccc(O)cc2)coc2cc(O)ccc12,inactive,–
NC(=O)N(O)[C@@H]1C=C[C@H](Oc2cccc(Oc3ccc(F)cc3)c2)C1,–,66.5 µM (active)
CC(C)(C)c1cccc(C(C)(C)C)c1O,inactive,–
CCCCCCCCCCCCN1CCCC1=O,inactive,–
CN1CCN(c2ccccc2/C=C2\SCCN(c3ccc(Cl)c(Cl)c3)C2=O)CC1,inactive,–
CCCCCCC(=O)O,inactive,–
O=C(OCCOCCOC(=O)c1ccccc1)c1ccccc1,inactive,–
CC(O)C(=O)O (stereo not given),inactive,–

Compound,outcome,AC50
CCCOc1sc(C(=O)N2CCC(c3cc(CN)ccc3F)CC2)c(C)c1Br,–,80.1 µM (active)
c1ccc2c(c1)ccc1ccccc12,inactive,–
ClC1=C(Cl)C(Cl)(Cl)C(Cl)=C1Cl,inactive,–
Oc1cc2ccccc2c2ccccc12,–,46.1 µM (active)
O=[N+]([O-])c1ccc(O)cc1,inactive,–
CC(O)CO (stereo not given),inactive,–
COc1ccc([N+](=O)[O-])cc1N,inactive,–
CC(C)(C)c1cc(C(C)(C)C)c(O)c(C(C)(C)C)c1,inactive,–
OC1CCCCC1,inactive,–
CN(C)C=O,inactive,–
CC(=O)NC1(c2cccc(F)c2)CCN(CC[C@@]2(c3ccc(Cl)c(Cl)c3)CN(c3ccccc3)C(=O)CO2)CC1,–,71.4 µM (active)
CCCCCCCCC(=O)O,inactive,–
CCC(C)(C)C1CCC(O)CC1 (stereo not given),inactive,–
Cc1cc(C)c(O)c(C)c1,inactive,–
CCCCCCCCCCCCCCCS(=O)(=O)Oc1ccccc1,inactive,–
C[C@@H]1C[C@H]2[C@@H]3CCC4=CC(=O)C=C[C@]4(C)[C@@]3(F)[C@@H](O)C[C@]2(C)[C@@]1(O)C(=O)COP(=O)(O)O,inactive,–
CCN(CC)CCNc1ccc(CNC=O)c2sc3ccc(OC)cc3c(=O)c12,–,10.2 µM (active)
CCCCC(CC)COC(=O)CCCCC(=O)OCc1ccccc1 (stereo not given),inactive,–
COC(=O)CCCCC(=O)OC,inactive,–
